Measured values: PubChem BioAssay (NCI)
The panel holds about 79,000 compounds, 15% with a hit somewhere; the sample as a whole holds those more often. Active and inactive are the calls of the source. Rule as the data show it: active = growth inhibition above about 70%; inactive = the rest.

Tests used:
[1] = NCI Yeast Anticancer Drug Screen. Data for the rad52 strain (AID 147);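 also: 0% = growth of vehicle-treated control cultures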; conditions: S. cerevisiae rad52 mutant growth inhibition, stronger effect = higher value
In short: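 Read-out: growth inhibition versus vehicle-treated controls. Cells were a DNA repair-deficient yeast strain treated with compounds.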

[2] = NCI Yeast Anticancer Drug Screen. Data for the wt1 strain (AID 149);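 also: 0% = growth of vehicle-treated wt1 cultures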; conditions: S. cerevisiae wt1 strain (SPY 50644) growth inhibition, stronger effect = higher value
In short: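 Using yeast strain wt1, compound-induced growth inhibition was determined against vehicle-treated cultures.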

[3] = NCI Yeast Anticancer Drug Screen. Data for the rad50EPP+ strain (AID 151);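 also: 0% = growth of vehicle-treated control cultures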; conditions: S. cerevisiae rad50 mutant strain, stronger effect = higher value
In short: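 Growth inhibition read against vehicle controls in rad50EPP+ yeast, a strain altered in DNA damage repair, after compound exposure.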

[4] = NCI Yeast Anticancer Drug Screen. Data for the mgt1 strain (AID 153); conditions: S. cerevisiae mgt1 mutant growth inhibition, stronger effect = higher value
In short: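 mgt1 yeast grown with test compound; read-out is growth inhibition versus vehicle-treated cultures.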

[5] = NCI Yeast Anticancer Drug Screen. Data for the mec2-1 strain (AID 157); conditions: S. cerevisiae mec2-1 strain, stronger effect = higher value
In short: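 Yeast mec2-1 mutant treated with compound. Readout: growth inhibition vs vehicle controls.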

[6] = NCI Yeast Anticancer Drug Screen. Data for the rad14 strain (AID 159);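 also: 0% = growth of vehicle-treated control cultures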; conditions: S. cerevisiae rad14 strain growth inhibition, stronger effect = higher value
In short: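 Screen for anticancer potential: a yeast strain altered in DNA damage repair is grown with compound, and reduced growth is quantified against vehicle controls.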

[7] = NCI Yeast Anticancer Drug Screen. Data for the sgs1 mgt1 strain (AID 161);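 also: 0% = growth of cultures given vehicle only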; conditions: S. cerevisiae sgs1 mgt1 strain, stronger effect = higher value
In short: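 Mutant yeast exposed to compound; growth scored against vehicle-only wells.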

[8] = NCI Yeast Anticancer Drug Screen. Data for the CLN2oe strain (AID 163);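 also: 0% = growth of vehicle-only control cultures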; conditions: S. cerevisiae CLN2oe strain, stronger effect = higher value
In short: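 Read-out: yeast growth inhibition, expressed relative to vehicle-only controls. The strain bears an engineered cell-cycle alteration.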

[9] = NCI Yeast Anticancer Drug Screen. Data for the cln2 rad14 strain (AID 165);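 also: 0% = growth equal to vehicle treated cultures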; conditions: S. cerevisiae cln2 rad14 strain, stronger effect = higher value
In short: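 cln2 rad14 yeast strain; compound exposure; growth inhibition read vs vehicle controls.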

[10] = NCI Yeast Anticancer Drug Screen. Data for the bub3 strain (AID 167); conditions: S. cerevisiae bub3 mutant strain, stronger effect = higher value
In short: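 Screening used yeast with an engineered genetic alteration affecting cell cycle control. Compound-exposed cultures were compared with vehicle cultures, and reduced growth was taken as inhibition.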

[11] = NCI Yeast Anticancer Drug Screen. Data for the wt2 strain (AID 169);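 also: 0% = growth of vehicle-treated yeast cultures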; conditions: S. cerevisiae wt2 strain growth inhibition, stronger effect = higher value
In short: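 Read-out: growth inhibition versus vehicle-treated control cultures after compound exposure of the yeast strain.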

[12] = NCI Yeast Anticancer Drug Screen. Data for the mlh1 strain (AID 171);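 also: 0% = growth of vehicle-treated control cultures of the same strain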; conditions: S. cerevisiae mlh1 strain growth inhibition, stronger effect = higher value
In short: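 Read-out: growth inhibition versus vehicle controls. Strain: engineered yeast with a defined DNA repair or cell cycle defect, compound-treated.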

[13] = NCI Yeast Anticancer Drug Screen. Data for the sgs1 strain (AID 173);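 also: 0% = growth of vehicle-only control cultures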; conditions: S. cerevisiae sgs1 mutant, stronger effect = higher value
In short: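 Read-out: yeast growth inhibition relative to vehicle controls, following compound exposure of a strain with a defined DNA repair/cell cycle alteration.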

[14] = NCI Yeast Anticancer Drug Screen. Data for the mlh1 rad18 strain (AID 175); conditions: S. cerevisiae mlh1 rad18 strain growth inhibition, stronger effect = higher value
In short: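 Yeast w/ defined DNA-repair lesions; compound exposure; growth vs vehicle controls → % inhibition.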

[15] = NCI Yeast Anticancer Drug Screen. Data for the rad18 strain (AID 177); conditions: S. cerevisiae rad18 mutant growth inhibition, stronger effect = higher value
In short: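 Readout: growth inhibition vs vehicle controls. Cells: genetically altered yeast strain, DNA repair defect.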

[16] = NCI Yeast Anticancer Drug Screen. Data for the rad50 strain (AID 155);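 also: 0% = growth of vehicle-only cultures of the same strain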; conditions: S. cerevisiae rad50 strain growth inhibition, stronger effect = higher value
In short: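 Relative growth inhibition (compound vs vehicle) was measured in yeast with a defined repair-gene alteration.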

[17] = at 5.0 µM (retest, dose inferred, filed as 0.5)
[18] = at 50.0 µM (retest, dose inferred, filed as 5.0)

Measured: growth inhibition

COC(C(O)CO)C(O)C(O)C(=O)NNc1ccccc1 (stereo not drawn)
active: [1]; at 100.0 µM 93% | [4]; at 100.0 µM 94% | [5]; [18] 76% | [5]; at 100.0 µM 94% | [6]; at 100.0 µM 84% | [7]; [18] 80% | [7]; at 50.0 µM 94.7% | [8]; at 100.0 µM 97% | [9]; at 50.0 µM 89% | [10]; [18] 97% | [10]; at 50.0 µM 96.1% | [10]; at 100.0 µM 93% | [11]; at 100.0 µM 86% | [12]; at 100.0 µM 97% | [13]; at 100.0 µM 97% | [14]; [18] 96% | [14]; at 50.0 µM 94.5% | [15]; at 11.0 µM 79% | [15]; at 33.0 µM 78% | [15]; at 100.0 µM 97%
inactive: [1]; at 1.2 µM 12% | [1]; at 3.7 µM 23% | [1]; at 11.0 µM 45% | [1]; at 33.0 µM 61% | [2]; at 1.2 µM 1% | [2]; at 3.7 µM 5% | [2]; at 11.0 µM 29% | [2]; at 33.0 µM 36% | [2]; at 100.0 µM 66% | [3]; at 1.2 µM 15% | [3]; at 3.7 µM 29% | [3]; at 11.0 µM 37% | [3]; at 33.0 µM 41% | [3]; at 100.0 µM 68% | [4]; at 1.2 µM -1% | [4]; at 3.7 µM 11% | [4]; at 11.0 µM 29% | [4]; at 33.0 µM 26% | [5]; at 1.2 µM 0% | [5]; at 3.7 µM 4% | [5]; [17] 7% | [5]; at 11.0 µM 40% | [5]; at 33.0 µM 31% | [5]; at 50.0 µM 54.4% | [6]; at 1.2 µM 6% | [6]; at 3.7 µM 9% | [6]; at 11.0 µM 19% | [6]; at 33.0 µM 21% | [7]; [17] 15% | [8]; at 1.2 µM 8% | [8]; at 3.7 µM 7% | [8]; at 11.0 µM 57% | [8]; at 33.0 µM 62% | [9]; [17] 5% | [9]; [18] 68% | [10]; at 1.2 µM -1% | [10]; at 3.7 µM 1% | [10]; [17] 23% | [10]; at 11.0 µM 26% | [10]; at 33.0 µM 34% | [11]; at 1.2 µM -4% | [11]; at 3.7 µM 22% | [11]; at 11.0 µM 22% | [11]; at 33.0 µM 9% | [12]; at 1.2 µM 2% | [12]; at 3.7 µM 9% | [12]; at 11.0 µM 44% | [12]; at 33.0 µM 61% | [13]; at 1.2 µM -11% | [13]; at 3.7 µM 34% | [13]; at 11.0 µM 47% | [13]; at 33.0 µM 68% | [14]; [17] 28% | [15]; at 1.2 µM 17% | [15]; at 3.7 µM 49%

CCCCCCCCCCCCCCCCCC(=O)NCCCN(C)C
inactive: [1]; at 1.2 µM -47% | [1]; at 3.7 µM -39% | [1]; at 11.0 µM -44% | [2]; at 1.2 µM -51% | [2]; at 3.7 µM -58% | [2]; at 11.0 µM -56% | [3]; at 1.2 µM -37% | [3]; at 3.7 µM -43% | [3]; at 11.0 µM 33% | [16]; at 1.2 µM -27% | [16]; at 3.7 µM -11% | [16]; [17] 33% | [16]; at 11.0 µM -17% | [5]; at 1.2 µM -31% | [5]; at 3.7 µM -31% | [5]; [17] 50% | [5]; at 11.0 µM -45% | [6]; at 1.2 µM -31% | [6]; at 3.7 µM -29% | [6]; at 11.0 µM -40% | [7]; [17] -32% | [8]; at 1.2 µM -35% | [8]; at 3.7 µM -37% | [8]; at 11.0 µM -80% | [9]; [17] 17% | [10]; at 1.2 µM 4% | [10]; at 3.7 µM 6% | [10]; [17] 42% | [10]; at 11.0 µM 1% | [11]; at 1.2 µM -29% | [11]; at 3.7 µM -27% | [11]; at 11.0 µM -37% | [12]; at 1.2 µM -21% | [12]; at 3.7 µM -35% | [12]; at 11.0 µM -44% | [13]; at 1.2 µM -5% | [13]; at 3.7 µM -13% | [13]; at 11.0 µM -13% | [14]; [17] 36% | [15]; at 1.2 µM -32% | [15]; at 3.7 µM -32% | [15]; at 11.0 µM -12%
active: [1]; at 33.0 µM 97% | [1]; at 100.0 µM 97% | [2]; at 33.0 µM 98% | [2]; at 100.0 µM 97% | [3]; at 33.0 µM 96% | [3]; at 100.0 µM 96% | [16]; at 33.0 µM 94% | [16]; [18] 98% | [16]; at 50.0 µM 92.2% | [16]; at 100.0 µM 96% | [5]; at 33.0 µM 98% | [5]; [18] 98% | [5]; at 50.0 µM 93.8% | [5]; at 100.0 µM 98% | [6]; at 33.0 µM 97% | [6]; at 100.0 µM 97% | [7]; [18] 97% | [7]; at 50.0 µM 93.2% | [8]; at 33.0 µM 97% | [8]; at 100.0 µM 97% | [9]; [18] 97% | [9]; at 50.0 µM 92% | [10]; at 33.0 µM 98% | [10]; [18] 95% | [10]; at 50.0 µM 92.2% | [10]; at 100.0 µM 98% | [11]; at 33.0 µM 97% | [11]; at 100.0 µM 98% | [12]; at 33.0 µM 97% | [12]; at 100.0 µM 97% | [13]; at 33.0 µM 96% | [13]; at 100.0 µM 97% | [14]; [18] 99% | [14]; at 50.0 µM 92.5% | [15]; at 33.0 µM 97% | [15]; at 100.0 µM 97%

C=C1CCC(O)C/C1=C/C=C1\CCCC2(C)C1CCC2C(C)CCCC(C)C (stereo not drawn)
active: [16]; [18] 84% | [5]; [18] 94%
inactive: [1]; at 1.2 µM -22% | [1]; at 3.7 µM -3% | [1]; at 11.0 µM -11% | [1]; at 33.0 µM 4% | [1]; at 100.0 µM 49% | [2]; at 1.2 µM -26% | [2]; at 3.7 µM -16% | [2]; at 11.0 µM -12% | [2]; at 33.0 µM -15% | [2]; at 100.0 µM 4% | [4]; at 1.2 µM -21% | [4]; at 3.7 µM -15% | [4]; at 11.0 µM -7% | [4]; at 33.0 µM -21% | [4]; at 100.0 µM 52% | [16]; at 1.2 µM -18% | [16]; at 3.7 µM -9% | [16]; [17] 13% | [16]; at 11.0 µM 5% | [16]; at 33.0 µM 0% | [16]; at 50.0 µM 51.8% | [16]; at 100.0 µM 30% | [5]; at 1.2 µM -40% | [5]; at 3.7 µM -25% | [5]; [17] 12% | [5]; at 11.0 µM -18% | [5]; at 33.0 µM 2% | [5]; at 50.0 µM -9.05%
